PubChem BioAssay AID743395 (Broad Institute, 2014)
Out of some 1,200 compounds screened, about 480 (40%) were called active. No rule for the calls is given here. The set was probably picked from earlier hits. These entries were drawn from the full list. Results with a measured potency or affinity are listed apart.

Assay: viability loss in human hepatoma cells – cell-based, CellTiter-Glo luminescence, cherry-pick, set 2, cytotoxicity control, dose response (AID 743395);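 also: 0% = neutral control wells and -100% = positive control wells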
Settings: HepG2 viability, CellTiter-Glo ATP luminescence, 72 h; series mostly up to 26 µM; activity change, negative = cytotoxicity: at the top concentration

SMILES | activity change, negative = cytotoxicity
CCN(C(=O)COC(=O)c1cc(-c2ccccc2)nc2c1c(C)nn2-c1ccc(C)cc1)C1CCS(=O)(=O)C1 (stereo not given) | -8.63% (inactive)
CC(C)c1ccc(CN2CCN(S(=O)(=O)c3ccc(Cl)s3)CC2)cc1 | -4.24% (inactive)
Cc1cc(C)cc(C(=O)NCC(=O)OCc2cc([N+](=O)[O-])cc3c2OCOC3)c1 | 17% (inactive)
CCN(CC)C(=S)SSC(=S)N(CC)CC | -4.43% (inactive)
Cc1cc2c(cc(C(=O)OC(C)C(=O)NCc3ccc(F)cc3)n2C)o1 (stereo not given) | -0.125% (inactive)
CCN(CC)CCn1c2c(c(SCC(=O)Nc3ccc(F)c(F)c3)nc1=O)CCC2 | -13% (inactive)
COc1cc(C(=O)OCCc2cc3ccccc3c(=O)o2)cc(OC)c1OC | -16.8% (inactive)
O=C1c2ccccc2C(=O)N1Cc1cnc(N2CCN(c3ccccc3)CC2)s1 | -32% (inactive)
CCOC(=O)c1cnc(COc2ccc(OC)cc2)[nH]c1=O | -2% (inactive)
S=C(NCCc1ccccc1)Nc1nccs1 | -14.8% (inactive)
COc1ccc(NS(=O)(=O)c2cc(NC(=O)Cc3c(F)cccc3Cl)ccc2OC)cc1 | -10.6% (inactive)
CC1CN(S(=O)(=O)c2ccc(C(=O)N3CCc4ccccc43)cc2)CC(C)O1 (stereo not given) | 5.35% (inactive)
O=S(=O)(c1ccc(Br)cc1)N1CCCc2ccccc21 | 4.64% (inactive)
C[C@H](CO)N1C[C@H](C)[C@H](CN(C)C(=O)c2ccc3c(c2)OCO3)Oc2cc(C#Cc3ccccc3F)ccc2S1(=O)=O | 62.9% (inactive)
COc1ccc(C)cc1NC(=O)C(OC(=O)c1ccc(Cl)c(S(=O)(=O)N(C)c2ccccc2)c1)c1ccccc1 (stereo not given) | 6.28% (inactive)
O=c1c(O)c(-c2cccs2)oc2ccc(Cl)cc12 | -32.4% (inactive)
O=C(NCCCN1CCCC1=O)c1cc(S(=O)(=O)N2CCOCC2)c(Cl)cc1Cl | 1.04% (inactive)
CC(C)Oc1ccc(S(=O)(=O)N2CCOCC2)cc1NC(=O)CCCSc1ccccc1 | 7.1% (inactive)
c1ccc2c(c1)N1CCCN=C1N2CCN1CCCCC1 | -12.9% (inactive)
COc1ccc(NC(=O)N(C)C[C@@H]2Oc3cc(C#CCC(C)C)ccc3S(=O)(=O)N([C@H](C)CO)C[C@@H]2C)cc1 | 7.43% (inactive)
Cc1ccc(S(=O)(=O)N2CCOCC2)cc1NC(=O)CSc1nnc(COc2ccccc2F)n1N | -0.298% (inactive)
O=C(NCC(c1cccs1)N1CCOCC1)c1ccc(OCc2ccccc2)cc1 (stereo not given) | 12.2% (inactive)
CCOC(=O)[C@H](CCc1ccccc1)N[C@@H](C)C(=O)N1[C@H](C(=O)O)C[C@@H]2CCC[C@@H]21 | -17.6% (inactive)
CCOc1ccc(NS(=O)(=O)c2cc(NC(=O)CCNC(=O)c3ccco3)ccc2OC)cc1 | -23.6% (inactive)
CC(=O)OCC(=O)NCCCOc1cccc(CN2CCCCC2)c1 | -9.23% (inactive)

SMILES | activity change, negative = cytotoxicity
Cc1c(C)c2c(OCC(=O)N3CCC(O)CC3)cc3c(c2oc1=O)CCC(C)(C)O3 | -0.002% (inactive)
CCOc1ccc(C(=O)N[C@H](C(=O)Nc2cccc(S(=O)(=O)N3CCCCC3)c2)C(C)C)cc1 | 34.1% (inactive)
CN(Cc1cccs1)C(=O)c1cccc(S(=O)(=O)N2CCCCCC2)c1 | -15.8% (inactive)
COC(CNC(=O)[C@H](Cc1ccccc1)N1Cc2ccccc2C1=O)OC | 1.08% (inactive)
CC(C(=O)O)N(C(=O)c1ccccc1)c1ccc(F)cc1 (stereo not given) | -6.57% (inactive)
COc1ccc(NC(=O)C2CCCN2C(=O)Nc2cccc(F)c2)cc1 (stereo not given) | -4.96% (inactive)
O=C(NCCC1CCCCN1S(=O)(=O)c1cccs1)C(=O)Nc1ccc(F)cc1F (stereo not given) | -11.5% (inactive)
Cc1ccc(OCC(=O)Nc2ccc(CN3CCCCC3)cc2)c(C)c1 | -4.73% (inactive)
CCN(CC)C1=CC2=CC(=C(C#N)C#N)CCC2CC1 (stereo not given) | 2.84% (inactive)
N#CC(C#N)=C1C=C2C=C(N3CCOCC3)CCC2CC1 (stereo not given) | -4.57% (inactive)
C#C[C@]1(O)CC[C@H]2[C@@H]3CCc4cc(OC)ccc4[C@H]3CC[C@@]21C | -1.22% (inactive)
CC12CCC3c4ccc(O)cc4CCC3C1CCC2=O (stereo not given) | -5.95% (inactive)
COc1cccc(C#Cc2ccc3c(c2)O[C@@H](CN(C)C(=O)c2ccccn2)[C@H](C)CN([C@@H](C)CO)S3(=O)=O)c1 | 11.2% (inactive)
O=C(O)COC(=O)Cc1ccccc1Nc1c(Cl)cccc1Cl | -6.65% (inactive)
Cc1ccc(C(=O)Nc2cccc(C(F)(F)F)c2)cc1Nc1cnccn1 | 2.75% (inactive)
CC(=O)c1cc(NC(=O)c2cccc(C(F)(F)F)c2)c(=O)oc1C | 1.46% (inactive)
COCCNc1nc(Nc2ccc(C)cc2C)c2sccc2n1 | -3.94% (inactive)
Cn1cccc1C(=O)OCC(=O)NCc1ccc2c(c1)OCO2 | -11.8% (inactive)
CC(C)(C)C(=O)Nc1ccc(S(=O)(=O)NC2=NCCCCC2)cc1 | -0.044% (inactive)
CC(=O)NS(=O)(=O)c1ccc(NC(=O)CSc2ccc(Cl)cc2)cc1 | -2% (inactive)
Cc1ccc(S(=O)(=O)Nc2cc(C)cc(CCNC=O)c2C)cc1 | 4.38% (inactive)
Cc1cc(O)cc2c1C1CCC3(C)C(=O)CCC3C1C=C2 (stereo not given) | 8.57% (inactive)
COc1ccc(-c2oc3ccc(-c4cc(OC)c(OC)c(OC)c4)cc3c2C#Cc2ccccn2)cc1 | -5.9% (inactive)
COc1ccc(CCn2c(NN=C(C)C)nc3c2c(=O)[nH]c(=O)n3C)cc1 | -1.37% (inactive)
CCCCNC(=O)CSc1nc2ccc(C)cc2[nH]1 | 4.44% (inactive)

SMILES | activity change, negative = cytotoxicity
COC(=O)c1ccc(C(=O)NC2CCCc3c2cnn3-c2cc(F)cc(F)c2)nc1 (stereo not given) | -22.1% (inactive)
COC(=O)C1=CN(c2ccc3c(c2)OCO3)C(N)=C(C#N)C1c1cccc(F)c1 (stereo not given) | -9.02% (inactive)
COc1cccc(NC(=O)c2cnc(SCC(=O)NCc3ccc4c(c3)OCO4)n(C)c2=O)c1 | -13.8% (inactive)
C/C=C/c1ccc([C@@H]2[C@H](CO)N3CCCCN(S(=O)(=O)c4ccccc4)C[C@@H]23)cc1 | 9.51% (inactive)
OC[C@@H]1[C@@H](c2ccc(C#CC3(O)CCCC3)cc2)[C@H]2CN(Cc3ccccc3F)CCCCN12 | -24.4% (inactive)
O=C(Nc1ccccc1)N1C[C@H]2[C@@H](c3ccccc31)[C@H](CO)N2C(=O)c1ccccn1 | -1.86% (inactive)
O=C(Nc1ccc(F)cc1)N1CCCCN2[C@H](C1)[C@H](c1ccc(-c3cccc(F)c3)cc1)[C@@H]2CO | -14.1% (inactive)
CCOc1ccc(NC(=O)CN(c2ccc([N+](=O)[O-])cc2)S(=O)(=O)c2ccccc2)cc1 | -26% (inactive)
Cc1ccc(NC(=O)Cc2nc(-c3c[nH]c(C(=O)N4CCCC4)c3)cs2)c(C)c1 | -12.1% (inactive)
OC[C@H]1[C@H](c2ccc(C#CC3(O)CCCC3)cc2)[C@H]2CN(Cc3ccccc3F)CCCCN21 | -17.8% (inactive)
COc1ccc(C#Cc2ccc([C@H]3[C@H]4CN(C(=O)c5ccncc5)CCCCN4[C@H]3CO)cc2)cc1 | -22.7% (inactive)
O=S(=O)(Cc1ccccc1)N1CCCCN2[C@H](C1)[C@@H](c1ccc(C#Cc3ccccc3)cc1)[C@@H]2CO | -21.4% (inactive)
C[C@]12C=CC(=O)C=C1CC[C@@H]1C2[C@@H](O)C[C@@]2(C)C1CC[C@]2(O)C(=O)COC(=O)CCC(=O)O (stereo not given in full) | -0.286% (inactive)
Nc1nn(-c2ccccc2)c(N)c1N=Nc1cccc(F)c1 | -13.9% (inactive)
CCN(C(=O)COc1ccc2ccc(=O)oc2c1)C1CCCCC1 | -7.77% (inactive)
CC(C)Nc1nc(Nc2ccc(Cl)cc2F)c2sccc2n1 | -18% (inactive)
COc1cc(C(=O)N2CCC(C(N)=O)CC2)ccc1OCc1c(C)noc1C | -3.78% (inactive)
Cc1noc(C)c1COc1ccc(C(=O)N2CCN(S(=O)(=O)c3ccc(F)cc3)CC2)cc1 | -4.3% (inactive)
CCOC(=O)c1c(NC(=O)CN2C(=O)NC3(CCC(C)CC3)C2=O)sc(C)c1CC (stereo not given) | 3.65% (inactive)
CC(Oc1ccccc1Cl)C(=O)Nc1ccc(S(=O)(=O)Nc2nccs2)cc1 (stereo not given) | -13.9% (inactive)
CCCCCCCCCC(=O)OCC(O)CO (stereo not given) | 3.56% (inactive)
O=C(CSc1nnc(Cn2c(=O)sc3ccccc32)n1-c1ccccc1)NCc1ccco1 | -0.55% (inactive)
Cc1cccc(COc2ccccc2C(=O)NC2CCC(O)CC2)c1 (stereo not given) | -4.57% (inactive)
Cc1csc2sc(-c3ccnc(SCC(=O)NCc4ccccc4)n3)c(C)c12 | -12.3% (inactive)
CCC(=O)N1[C@H](CN(CC)C(C)=O)[C@@H](c2ccc(-c3ccccc3)cc2)[C@@H]1CO | 1.41% [at 23.5 µM] (inactive)

SMILES | activity change, negative = cytotoxicity
CC(C)C#Cc1ccc([C@@H]2[C@@H](CO)N3C(=O)CN(S(=O)(=O)c4ccccc4)C[C@@H]23)cc1 | -4.65% (inactive)
CN(C[C@@H]1N[C@H](CO)[C@H]1c1ccccc1)C(=O)c1ccccn1 | 1.53% (inactive)
CNC(=O)CC1C(=O)N(c2ccc(F)cc2)C(=S)N1NC(=O)c1ccc(Cl)cc1 (stereo not given) | -23.1% (inactive)
C[C@H]1CCCCO[C@@H](CN(C)C(=O)Nc2ccc(C(F)(F)F)cc2)[C@@H](C)CN([C@@H](C)CO)C(=O)c2cc(NC(=O)Nc3ccc4c(c3)OCO4)ccc2O1 | -1.27% (inactive)
C[C@H]1CCCCO[C@@H](CN(C)C(=O)Nc2ccc(C(F)(F)F)cc2)[C@@H](C)CN([C@@H](C)CO)C(=O)c2cc(NC(=O)Nc3ccc(F)cc3)ccc2O1 | 14.7% (inactive)
C[C@@H]1CN([C@@H](C)CO)C(=O)c2cccc(NC(=O)NC3CCCCC3)c2O[C@@H]1CN(C)Cc1ccc(Cl)c(Cl)c1 | 5.25% (inactive)
C[C@H](CO)N1C[C@H](C)[C@@H](CN(C)C(=O)Nc2ccc(C(F)(F)F)cc2)OCCCC[C@H](C)Oc2ccc(NC(=O)Nc3ccc(F)cc3)cc2C1=O | -21% (inactive)
C[C@H]1CCCCO[C@@H](CN(C)C(=O)C2CCCCC2)[C@@H](C)CN([C@@H](C)CO)C(=O)c2cc(NC(=O)Nc3ccc(C(F)(F)F)cc3)ccc2O1 | -1.26% [at 23.5 µM] (inactive)
C[C@H]1CCCCO[C@H](CN(C)C(=O)Nc2ccc(C(F)(F)F)cc2)[C@@H](C)CN([C@@H](C)CO)C(=O)c2cc(NC(=O)Nc3ccc(F)cc3)ccc2O1 | -0.6% (inactive)
C[C@H]1CN([C@@H](C)CO)S(=O)(=O)c2ccc(/C=C/c3ccccc3)cc2O[C@@H]1CN(C)C(=O)Nc1ccc(F)cc1 | -1.73% (inactive)
Cn1cnc2nc[nH]c2c1=S | 1.09% (inactive)
Cc1ccc(NC(=O)COc2ccc(Br)cc2CO)cc1S(=O)(=O)N1CCOCC1 | 5.44% (inactive)
CCc1nc(C)cn1S(=O)(=O)c1ccc2c(c1)OCCO2 | 23% (inactive)
CCCCC(=NCCc1c(C)[nH]c2ccccc12)C1=C(O)CC(c2ccccc2)CC1=O (stereo not given) | -16.5% (inactive)
COC(=O)c1[nH]c2c(c1C)C(=O)CC(c1cccc(OC)c1)C2 (stereo not given) | -9.76% (inactive)
O=C(Cc1ccccn1)NCC[C@H]1CC[C@@H](NC(=O)Nc2ccc(C(F)(F)F)cc2)[C@@H](CO)O1 | 8.05% (inactive)
Cc1ccc(S(=O)(=O)N(Cc2cc3ccccc3[nH]c2=O)c2cccc(C)c2)cc1 | 1.26% (inactive)
C=CC(C)(C)c1[nH]cnc1/C=C1\NC(=O)C(C(C)C)NC1=O (stereo not given) | -24.7% (inactive)
O=C(Cc1ccc(Cl)cc1)OCC(=O)c1ccc[nH]1 | -6.25% (inactive)
Cc1ccc(CN(C)CC(=O)Nc2cccc([N+](=O)[O-])c2)o1 | -15.2% (inactive)
CCCCN(C(=O)c1cc(S(=O)(=O)N2CCCCC2)ccc1Cl)c1c(N)n(CC(C)C)c(=O)[nH]c1=O | -14.3% (inactive)
O=C(C[C@H]1CC[C@@H]2[C@H](COC[C@@H](O)CN2S(=O)(=O)c2ccccc2)O1)Nc1ccc(-c2ccccc2)cc1 | -22.6% (inactive)
CN1C(=O)c2cc(NC(=O)Cc3ccccc3)ccc2OC[C@@H]2O[C@H](CC(=O)NCc3ccc(Cl)cc3)CC[C@H]21 | -16% (inactive)
COc1ccc(NC(=O)CSc2nnc(Cc3cccs3)n2C)cc1 | -0.153% (inactive)
CCCCn1cnc2c(c(CC#N)nn2-c2ccccc2)c1=N | 0.565% (inactive)
